Key:
Conditions in all cases: concentration: 1 μM, replicates: in singlicate; n = 1
SRMS = test system: SRMS
SRPK1 = test system: SRPK1
SRPK2 = test system: SRPK2
SRPK3 = test system: SRPK3
STK16 = test system: STK16
STK33 = test system: STK33
STK35 = test system: STK35
STK36 = test system: STK36
STK39 = test system: STK39
SYK = test system: SYK
SgK110 = test system: SgK110
TAK1 = test system: T1, TAK1
T1 construct: gene MAP3K7

TAOK1 = test system: TAOK1
TAOK2 = test system: TAOK2
TAOK3 = test system: TAOK3
TBK1 = test system: TBK1
TEC = test system: TEC
TESK1 = test system: TESK1
TGFBR1 = test system: TGFBR1
TGFBR2 = test system: TGFBR2
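Note: KINOMEscan kinase panel screen.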

SMILES	%Inh (SRMS)	%Inh (SRPK1)	%Inh (SRPK2)	%Inh (SRPK3)	%Inh (STK16)	%Inh (STK33)	%Inh (STK35)	%Inh (STK36)	%Inh (STK39)	%Inh (SYK)	%Inh (SgK110)	%Inh (TAK1)	%Inh (TAOK1)	%Inh (TAOK2)	%Inh (TAOK3)	%Inh (TBK1)	%Inh (TEC)	%Inh (TESK1)	%Inh (TGFBR1)	%Inh (TGFBR2)
Oc1ccc2ncnc(Nc3ccc(OCc4ccccc4)cc3)c2c1 [GI262866]	0%	32%	0%	15%	3%	8%	7%	0%	0%	14%	0%	0%	0%	0%	0%	0%	0%	0%	0%	0%
Cl.Fc1ccccc1COc1ccc(Nc2ncnc3ccc(-c4nnc(C(F)(F)F)o4)cc23)cc1Cl [GW424170]	0%	0%	3%	0%	0%	0%	0%	0%	0%	0%	0%	0%	0%	0%	0%	7%	5%	29%	0%	0%
COC(=O)c1cccc(NC(=O)NCCNc2ccnc(Nc3ccc(F)cc3)n2)c1 [GSK1379883]	0%	17%	0%	7%	5%	0%	0%	0%	0%	5%	0%	0%	0%	0%	0%	16%	0%	23%	13%	0%
CN1c2ccc(-c3ccc(C(=O)NCCO)cc3)cc2-c2[nH]ncc2S1(=O)=O	0%	12%	5%	1%	2%	9%	26%	30%	13%	41%	0%	63%	0%	30%	0%	31%	1%	17%	0%	0%
C[C@H]1CC[C@@H](C(=O)Nc2ccccc2)CN1c1cc(-c2ccc3c(N)n[nH]c3c2)nc(N)n1 [GSK2283293]	19%	54%	0%	16%	0%	0%	0%	0%	0%	4%	0%	0%	0%	0%	0%	7%	11%	26%	14%	0%
Cl.O=S(=O)(c1cccc(F)c1)c1ccc(Nc2ncnc3cc(Br)sc23)cc1Cl [GSK306886]	0%	100%	0%	0%	25%	0%	0%	0%	1%	5%	0%	0%	0%	0%	0%	9%	0%	0%	7%	0%
Fc1ccc(Nc2nccc(-c3c(-c4ccc(Cl)cc4)nn4ncccc34)n2)cc1F [GW829058]	22%	0%	0%	6%	23%	1%	0%	8%	22%	7%	9%	38%	10%	16%	27%	31%	8%	16%	0%	0%
Cl.c1ccc(Cn2ccc3cc(Nc4ncnc5ccccc45)ccc32)cc1 [GW275568]	15%	11%	0%	0%	19%	0%	0%	20%	18%	26%	0%	6%	0%	23%	0%	39%	4%	9%	29%	0%
CC(C)N1CCC(n2cnc(-c3ccc(F)cc3)c2-c2ccnc(N)n2)CC1 [SB-223132]	0%	0%	45%	6%	0%	0%	0%	26%	0%	19%	0%	0%	0%	0%	0%	50%	6%	23%	25%	0%
Clc1cccc(-c2nc(Nc3ccncc3)c3ccccc3n2)c1 [GW873004]	2%		43%	0%	0%	26%	0%	3%	0%	33%	38%	0%	0%	4%	0%	11%	17%	19%		17%
O=C(Nc1ccccc1F)NC1CCN(c2ccnc(Nc3ccc(F)cc3)n2)C1 (centres unmarked) [GSK1379722]	0%	0%	0%	3%	0%	0%	0%	0%	29%	10%	0%	0%	0%	0%	0%	0%	6%	16%	25%	0%

From article PMC5540273 (PLoS ONE, 2017)
